Only some compounds are listed: those with a hit (about 2.4% of all), similar ones and a draw of the others.
FEN1 inhibitor – human FEN1 inhibition; P39748; Recombinant FEN1 flap cleavage, fluorescence, 15 min; Potency, µM (series often up to 114 µM), without a hit: at the top dose activity change, negative = inhibition, actives largely listed as inhibitors; actives 0.35% (n = 390,000); AID 588795; also: % is scaled to controls: 0 for no effect and ±100 for the full control effect; nearly all actives have a fitted effect of over 65% in size
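Recombinant FEN1 (10 nM) was preincubated with pin-transferred compounds for 15 min at room temperature, then flap DNA substrate (50 nM final) was added. Plates were read at 0 and 15 min, and normalized concentration–response data were fitted to a four-parameter Hill equation.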
POLH inh – DNA polymerase eta (human) inhibition. actives 1.2% (n = 390,000). AID 588591. recombinant Pol eta, fluorescent DNA replication assay. Potency, µM (series often up to 114 µM), for the others: at the highest dose activity change, negative = inhibition, most hits filed as inhibitors; also: % is scaled to controls: 0 for no effect and ±100 for the full control effect
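Pol eta at 10 nM preincubated with compounds 15 min at room temperature; reaction started with fluorescent substrate (50 nM final) and read kinetically at 0 and 10 min.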
POLK inh – blocks human DNA polymerase kappa activity | Q9UBT6 | purified Pol kappa, fluorescent DNA synthesis assay, 10 min | Potency, µM (top dose mostly 107 µM), inactives show at the top dose activity, negative = inhibition, actives largely listed as inhibitors | actives 0.53% (n = 400,000) | AID 588579; also: % is scaled to controls: 0 for no effect and ±100 for the full control effect
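Inhibition of 10 nM Pol kappa is measured by a fluorescent read-out at 0 and 10 min following addition of 50 nM substrate (final), with a 15-min room-temperature compound preincubation.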
Pol iota inh – inhibitors of human DNA polymerase iota; Q9UNA4; Pol iota fluorescent replication assay, 10 min; Potency, µM (top dose mostly 115 µM), inactives show at the top dose activity, negative = inhibition, hits mostly inhibitors; actives 1% (n = 390,000); AID 588590
Target sequence (Q9UNA4 whole entry, looked up): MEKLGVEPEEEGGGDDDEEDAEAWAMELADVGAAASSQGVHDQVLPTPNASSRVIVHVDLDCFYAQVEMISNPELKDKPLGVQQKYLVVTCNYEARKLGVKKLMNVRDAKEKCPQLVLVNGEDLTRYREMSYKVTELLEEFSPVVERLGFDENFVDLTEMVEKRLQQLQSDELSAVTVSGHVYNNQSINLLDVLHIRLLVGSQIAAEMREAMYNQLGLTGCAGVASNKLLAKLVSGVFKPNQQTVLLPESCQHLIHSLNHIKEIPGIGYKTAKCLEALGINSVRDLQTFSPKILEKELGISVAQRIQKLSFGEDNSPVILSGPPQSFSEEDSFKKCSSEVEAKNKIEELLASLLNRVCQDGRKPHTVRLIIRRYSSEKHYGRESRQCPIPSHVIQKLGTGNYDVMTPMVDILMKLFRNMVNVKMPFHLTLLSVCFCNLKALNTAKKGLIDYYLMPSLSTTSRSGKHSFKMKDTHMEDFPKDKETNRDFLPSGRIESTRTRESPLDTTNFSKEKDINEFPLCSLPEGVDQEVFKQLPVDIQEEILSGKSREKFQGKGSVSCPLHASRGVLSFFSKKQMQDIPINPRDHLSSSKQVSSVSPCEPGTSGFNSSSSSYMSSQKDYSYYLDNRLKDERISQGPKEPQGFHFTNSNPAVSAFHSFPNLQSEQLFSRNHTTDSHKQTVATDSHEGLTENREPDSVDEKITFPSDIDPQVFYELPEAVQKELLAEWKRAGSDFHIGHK
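Pol iota at 10 nM preincubated 15 min with compounds at room temperature; reaction started with fluorescent substrate, 50 nM final. Fluorescence read kinetically at 0 and 10 min; buffer-only wells as negative control.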
Pol beta inh – DNA polymerase beta (human) inhibition | P06746 | Pol beta primer extension/strand displacement, fluorescence kinetic | Potency, µM (top dose mostly 114 µM), inactives show top-dose activity change, negative = inhibition, usual class: inhibitors | actives 1.3% (n = 340,000) | AID 485314; also: % is scaled to controls: 0 for no effect and ±100 for the full control effect
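Values derive from four-parameter Hill fits of normalized kinetic data: reads at 0 and 10 min following addition of 50 nM substrate to 10 nM Pol beta preincubated 15 min with compound.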
WRN inhibitor – WRN helicase (human) inhibition | Q14191 | actives 0.46% (n = 360,000) | Potency, µM (titrated, usually from 114 µM), without a hit: at the highest dose activity change, negative = inhibition, most hits filed as inhibitors | WRN helicase unwinding, fluorescent forked duplex, kinetic | AID 651768; also: % is scaled to controls: 0 for no effect and ±100 for the full control effect; nearly all actives have a fitted effect of over 55% in size
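Enzyme (20 nM final) and test compound sit together 15 min at room temperature before substrate addition. Substrate is a single-forked duplex oligonucleotide (100 nM) labelled with fluorophore and quencher, with 2 mM ATP; helicase unwinding raises red fluorescence, read kinetically.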
* marks the source's active call; other numbers are inactive results; ? = inconclusive; . = not tested or not shown; [ ] = dose if it differs, or a comment. Calls follow the shape of the dose curve; as a rule, active = well fitted curve in the direction sought with a large enough effect; inconclusive = small, poorly fitted or top-dose-only effect, or another doubt; inactive = no such curve, though single readings can be large; an effect the other way counts as inactive or inconclusive. Potency is read from the fitted curve at half-maximal effect.

SMILES	FEN1 inhibitor	POLH inh	POLK inh	Pol iota inh	Pol beta inh	WRN inhibitor
COC(=O)c1cc2nc(-c3ccccc3)cc(C)n2n1	9%	?	-11%	-6%	-1%	-22%
COc1ccc(Cl)cc1NC(=O)CSc1sc2c(O)cc(=O)[nH]c2c1C#N	-36%	25µM*	?	25µM*	-14%	?
O=C(N/N=C/c1ccoc1)c1ccc(Br)cc1	-11%	-4%	-11%	?	40µM*	-3%
CCOc1ccc(-c2cc(C(=O)NCCCOC)c3c(-c4ccc(CC)cc4)[nH]nc3n2)cc1	-2%	-13%	-3%	27%	14%	.
CCN1CCCC1CNCc1cccc(OC)c1OCc1ccccc1F (stereo not given)	0%	-1%	-2%	89µM*	2%	-1%[57.1 µM]
Cc1ccc(/C=C2\SC(N3CCN(C(c4ccccc4)c4ccccc4)CC3)=NC2=O)o1	16%	-1%	-8%	-12%	40µM*	-24%
Cc1ccc(NC(=O)CCc2nnc3n(CC(C)C)c(=O)c4ccccc4n23)cc1C	-4%	-18%	-1%	24%	2%	.
COC(=O)CSc1nc(SC)nc2c1sc1nc(-c3ccco3)c3c(c12)CC(C)(C)OC3	-9%	-6%	-8%	45%	.	3%
C=C1CC[C@H](O)C/C1=C/C=C1\CCC[C@]2(C)C([C@H](C)CCCC(C)(C)O)CC[C@@H]12 (stereo not given in full)	.	.	1%[19.4 µM]	.	.	.
COc1ccccc1C(=O)Nc1cccc(C(=O)OCc2cc(=O)n3cc(C)sc3n2)c1	-1%	-20%	-6%[60.1 µM]	23%	0%	.
COc1ccc(/C=C2\SC(=S)N(CCC(=O)N3CCCCC3CCO)C2=O)cc1 (stereo not given)	-18%	?	?	28µM*	?	-30%
COc1ccc(-c2nc3cnc(Nc4cccc(OC)c4)nc3n(C)c2=O)cc1	.	.	-10%[60.1 µM]	.	.	.
CC(C)(C)c1cc[n+](C2=C([O-])c3ccccc3C(=O)/C2=N\S(=O)(=O)c2cccs2)cc1	6%	-2%	-16%	?	-113%	?
COc1ccc(-c2noc(-c3ccc(NCc4ccc(C)cc4)c([N+](=O)[O-])c3)n2)cc1OC	-1%	-17%	-25%	0%	?	.
O=C(NC1CC1)c1ccc2nc(-c3ccco3)c(-c3ccco3)nc2c1	11µM*	.	22µM*	10µM*	.	.
CCN(CC)S(=O)(=O)c1cc(NC(=O)c2ccc(Br)s2)ccc1C	-20%	0%	-7%	6%	-2%	-9%
Cc1ccc(-n2nnnc2SCC(=O)NNC(=O)c2ccc([N+](=O)[O-])cc2)cc1	8%	?	?	?	5.6µM*	-13%[57.1 µM]
O=c1oc(-c2ccccc2)nc2sc3c(c12)CCC3	4%	?	79µM*	?	11µM*	-16%[11.6 µM]
CN(CCCc1cnc[nH]1)C(=S)NCCCN(Cc1ccc(Cl)cc1)c1ccc(Br)cn1	2%	.	-16%	?	.	.
CCCCC(CC)CN=C(N)NC(N)=NCCCCCCN=C(N)NC(N)=NCC(CC)CCCC (stereo not given)	50µM*	89µM*	?	?	.	89µM*
COc1cc(C(=O)Nc2nnc(-c3sccc3C)s2)cc(OC)c1OC	13%	13µM*	-7%	-9%	0%	50µM*
COc1cccc(CN2CC34CCC(CC3S2(=O)=O)O4)c1 (stereo not given)	-9%	.	-26%	3%	.	.
CC(C)(C)C1=CC(=O)C(=O)C(C(C)(C)C)=C1	71µM*	-24%	-8%	6%	7%	-14%
C#CCNC(=O)C1=C[C@@H](c2ccccc2)C[C@@H](OCCCCO)O1	4%	-3%	9%	2%	.	2%
CC(=O)Nc1ccc(S(=O)(=O)CC(=O)CS(=O)(=O)c2ccc(NC(C)=O)cc2)cc1	.	35µM*	.	.	.	-7%[11.6 µM]
Cc1cccc(N(C)C(=O)CN(C)S(=O)(=O)c2ccc3[nH]c4c(c3c2)CCCC4)c1	-11%	-6%	-15%	18%	6%	.
COC(=O)Cc1ccc(NC(=O)c2ccc3c(c2)C(=O)N(Cc2ccco2)C3=O)cc1	6%	-5%	-5%	25%	5%	-9%
CC(C)Cc1nn2c(=O)cc(COc3ccc(NC(=O)c4ccco4)cc3)nc2s1	-16%	-5%	-3%	-21%	0%	-9%

Source: PubChem BioAssay (National Center for Advancing Translational Sciences (NCATS))
